# Reference: PubChem BioAssay AID2685 (National Center for Advancing Translational Sciences (NCATS), 2010)
# Hit rate of the full screen: of about 320,000 compounds, about 2,100 (0.66%) were called active. Not shown: some 53% with an inconclusive outcome. The call rests on the fitted dose curve; in most records, active means well fitted inhibition curve with a large enough effect in the signal ratio, with a control signal flat (not every such curve was filed as active); inconclusive means small, poorly fitted or top-dose-only effect, or effect the other way, or a change in a side signal; inactive means flat fitted curve, though single readings scatter; the % refers to the signal ratio. What follows is part of a selection rich in actives, with near analogues and random picks from the rest.
# Test: qHTS Assay for Lipid Storage Modulators in Drosophila S3 Cells;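 on cell number change: cells counted by Cell Tracker Red CMTPX staining in the red channel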; on lipid storage change, negative = inhibition: on the % scale 0 is the no-effect control and ±100 the full control effect
# Details: BODIPY lipid droplet fluorescence, 18-24 h, cells fed with added oleic acid; cell number change: measured here: cell count max response; series mostly up to 46.1 µM; lipid storage change, negative = inhibition: at the top concentration
# Outline: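 Laser-scanning cytometry quantifies lipid droplet accumulation (500–530 nm total intensity; droplet/cell object ratio) in oleic acid-fed (400 uM added) Drosophila S3 cells treated with a concentration series. 20 uM Triacsin C defined 100% inhibition.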
# Potency means the concentration at half of the fitted maximal effect.
Compound,outcome,cell number change,"lipid storage change, negative = inhibition",Potency
Clc1ccc(OCc2cn3cccnc3n2)c2ncccc12,inactive,–,–,–
COc1ccc(C2CC3(CC(C)(C)NC(SC)=N3)Oc3cc(O)cc(C)c32)cc1 (stereo not drawn),–,26.2%,–,23.1 µM (active)
CN(CC(=O)Nc1ccc(F)cc1)C(=O)c1ccncc1,–,–,–,1.64 µM (active)
Cc1noc(C)c1S(=O)(=O)N(CC(=O)O)c1ccc2c(c1)OCO2,inactive,–,–,–
COc1ccc(Cl)cc1NC(=O)CN1CCN(Cc2ccccc2)CC1,–,1.46%,-7.01% (inactive),–
COc1ccc(N2CCN(C(=O)c3ccc4ccccc4n3)CC2)cc1,–,-2.64%,9.19% (inactive),–
COC(=O)c1cc(CNC(=O)c2sccc2-c2ccccc2)ccc1OC,–,-10.7%,-18.3% (inactive),–
CCOc1ccc(N(CC(=O)NCCOc2ccc(C)cc2)S(=O)(=O)c2ccccc2)cc1,–,23.7%,2.62% (inactive),–
COc1ccccc1C(=O)NCCC(=O)NCC1COc2ccccc2O1 (stereo not drawn),–,-11.7%,–,20.6 µM (active)
COc1ccc(OC(=O)/C=C/c2ccc([N+](=O)[O-])cc2)cc1,–,3.89%,-3.13% (inactive),–
COc1cc(/C=C/C(=O)NC(C)C2CC3CCC2C3)cc(OC)c1OC (stereo not drawn),–,13.5%,–,2.91 µM (active)
COc1cccc(NC(=O)C2C3C=CC4(O3)C2C(=O)N(CCCN2CCCC(C)C2)C4C(=O)NC2CCCCC2C)c1 (stereo not drawn),inactive,-4.5%,–,–
CCOCc1c(C(=O)Nc2ccc(OC)nc2)oc2ccccc12,inactive,-13.5%,–,–
CC(=O)Nc1ccc(C(=O)NC(CC(=O)O)c2ccc(Cl)cc2)cc1 (stereo not drawn),–,-19.4%,–,20.6 µM (active)
CCOC(=O)Cc1csc(NC(=O)/C=C/c2ccccc2Cl)n1,–,-1.33%,12.2% (inactive),–
COc1ccc(OCC(=O)Nc2ccc(S(=O)(=O)N3CCN(C)CC3)cc2)cc1,–,-8.24%,-10.7% (inactive),–
CCCCn1c(SCC(=O)N2CCc3ccccc32)nnc1-c1ccncc1,–,-7.69%,-8.27% (inactive),–
CC(=O)NC(CC(=O)OC(C)C(=O)Nc1ncc(Cl)cc1Cl)c1ccccc1 (stereo not drawn),inactive,–,–,–
CCc1cc2c(=O)c(-c3nc4ccccc4n3C)c(C)oc2c(CN2CCOCC2)c1O,inactive,–,–,–
C[C@H](NC(=O)c1nc[nH]c1C(=O)N(C)Cc1ccccc1)C(=O)OC(C)(C)C,–,20.3%,–,0.651 µM (active)

Compound,outcome,cell number change,"lipid storage change, negative = inhibition",Potency
CC(=O)N/C(=C\c1ccccc1)C(=O)OCC(=O)N(C)C1CCCCC1,–,11.6%,-1.67% (inactive),–
COc1cccc(/C=N/n2nnnc2N)c1O,–,2.87%,-18.8% (inactive),–
CCN(c1ccccc1)S(=O)(=O)c1cc([N+](=O)[O-])ccc1N,–,7.82%,0.407% (inactive),–
CC(C)C(OC(=O)CCC(=O)Nc1nccs1)C(=O)NC1CCCCC1 (stereo not drawn),–,7.34%,0.168% (inactive),–
O=c1c([N+](=O)[O-])c(N2CCOCC2)c2ccccc2n1-c1ccccc1,inactive,8.53%,–,–
Cc1cc(-c2nc(C)c(C(=O)NNC(=O)NC(C)C)s2)no1,–,5.79%,2.19% (inactive),–
Cc1cccc(-n2cc(-c3ccccc3)c3c(N4CCOCC4)ncnc32)c1,inactive,18.2%,–,–
CCOc1ccc(CCNC(=O)CCn2cccc2)cc1OCC,–,0.009%,11.2% (inactive),–
C=CCn1c(O)c(C=Nc2ccc(Cc3ccncc3)cc2)c(=O)[nH]c1=S,–,1.96%,11.8% (inactive),–
CCCS(=O)(=O)c1nc(S(=O)(=O)c2ccc(C)cc2)c(N2CCC(C)CC2)s1,inactive,–,–,–
COc1ccc(NC(=O)C2CCCN2c2nn3c(=O)cc(C)nc3s2)cc1 (stereo not drawn),–,13.8%,-9.15% (inactive),–
CN(C)S(=O)(=O)c1ccc(N2CCCC2)c(C(=O)Nc2ccccc2OC(F)F)c1,–,29.4%,9.18% (inactive),–
O=C(O)CCC(=O)OCC1CCCO1 (stereo not drawn),–,-20.4%,–,23.1 µM (active)
CCOc1ccccc1/C=N/NC(=O)c1nnn(-c2nonc2N)c1CN1CCCC1,–,16%,–,20.6 µM (active)
Cc1ccc(S(=O)(=O)CCSc2nc(C)cc(C(F)(F)F)c2C#N)cc1,–,-21.5%,–,16.4 µM (active)
Cc1ccc(C(C)C)c(OCC(=O)NNC(=O)CC2OC(=O)c3ccccc32)c1 (stereo not drawn),inactive [at 0.0737 µM],–,–,–
Cc1ccc(NC(=O)C2CCN(S(C)(=O)=O)CC2)cc1C,–,–,–,6.51 µM (active)
Cc1cc(C)cc(N2CC(C(=O)Nc3cc(C)on3)CC2=O)c1 (stereo not drawn),–,-8.97%,-6.62% (inactive),–
COc1cc(OC)cc(C(=O)NCc2ccc3[nH]c(C)cc3c2)c1,–,-3.37%,-15.4% (inactive),–
CCOc1ccc(C2c3[nH]c4ccccc4c3C[C@H]3C(=O)N(C4CC4)CC(=O)N23)cc1OC (stereo partly drawn),–,5.07%,9.36% (inactive),–

Compound,outcome,cell number change,"lipid storage change, negative = inhibition",Potency
O=C(C1CCN(c2nnc(-n3cccc3)s2)CC1)N1CCCCC1,inactive,–,–,–
Cc1cc(Br)c2nc3c(c(C(=O)O)c2c1)CCCCC3,inactive,-0.276%,–,–
C[C@H](NC(=O)Nc1cccc(C(F)(F)F)c1)C(=O)O,–,14.7%,3.6% (inactive),–
COc1ccc(CCNC(=O)Cn2cccc2C(=O)c2ccccc2)c(OC)c1,–,6.75%,2.64% (inactive),–
O/N=C1\CCC\C1=C/c1ccco1,–,0.139%,-0.642% (inactive),–
Cc1ccc(C(=O)NC(Cc2c[nH]c3ccccc23)C(=O)O)cc1 (stereo not drawn),–,8.72%,–,16.4 µM (active)
COc1ccc(CN2CCOCCOCCN(Cc3ccc(OC)cc3)CCOCCOCC2)cc1,–,16%,-8.25% (inactive),–
CCSc1nc2ccccc2n1CCC(=O)O,inactive,–,–,–
Brc1ccccc1CN1CCC(N2CCCCC2)CC1,–,-5.87%,11.6% (inactive),–
COc1ccc(C(=O)Nc2cccc(S(=O)(=O)NC3=NCCCCC3)c2)cc1,–,-1.04%,10.1% (inactive),–
COc1ccc2cc3cc(C(=O)NCCN4CCN(c5ccccc5F)CC4)oc3nc2c1,–,-11.8%,-20.3% (inactive),–
O=[N+]([O-])c1cc([N+](=O)[O-])c2n[nH]c(-c3ccccc3)c2c1,–,17.9%,12.5% (inactive),–
CN(C(=O)c1ccc(S(=O)(=O)N2CCCC2)cc1)C1CCCCC1,–,-9.06%,0.283% (inactive),–
CCOc1ccc2oc(C(=O)NC(C)(C)CC)c(C)c2c1,–,-22.3%,5.67% (inactive),–
O=C(NC1CCN(C(=O)NCc2ccccc2)CC1)c1cccc(F)c1,–,11.7%,–,29.1 µM (active)
COc1ccc(C2=NCCn3nc4cc(OC)ccc4c32)cc1,–,-20.7%,3.18% (inactive),–
COc1ccc(Nc2nnc(SCC(=O)Nc3ccc4[nH]c(=O)[nH]c4c3)s2)cc1,inactive,-17.1%,–,–
Cc1ccc(C(=O)C2CCN(S(=O)(=O)c3ccccc3C(=O)O)CC2)cc1,–,25.8%,-9.15% (inactive),–
CCCCCCn1c(=O)c(C(=O)N/N=C/c2cccc(F)c2)c(O)c2ccccc21,–,5.21%,-4% (inactive),–
